Assay in all cases: DAPPL (digital affinity profiling via proximity ligation, sequencing); 10 mM Tris-HCl pH 7.5, 50 mM NaCl, 1 mM DTT, 4% glycerol, room temperature, 30 min; GST-TFs on glutathione beads, 16-mer random dsDNA library, 0.1% formaldehyde crosslink after washing; high values mean tight binding
Conditions in all cases: protein: recombinant; tags: N-terminal GST; dsDNA, one strand shown

In one experiment the target is T1, FLI1 (Homo sapiens, UniProt Q01543 1-452).
T1 sequence: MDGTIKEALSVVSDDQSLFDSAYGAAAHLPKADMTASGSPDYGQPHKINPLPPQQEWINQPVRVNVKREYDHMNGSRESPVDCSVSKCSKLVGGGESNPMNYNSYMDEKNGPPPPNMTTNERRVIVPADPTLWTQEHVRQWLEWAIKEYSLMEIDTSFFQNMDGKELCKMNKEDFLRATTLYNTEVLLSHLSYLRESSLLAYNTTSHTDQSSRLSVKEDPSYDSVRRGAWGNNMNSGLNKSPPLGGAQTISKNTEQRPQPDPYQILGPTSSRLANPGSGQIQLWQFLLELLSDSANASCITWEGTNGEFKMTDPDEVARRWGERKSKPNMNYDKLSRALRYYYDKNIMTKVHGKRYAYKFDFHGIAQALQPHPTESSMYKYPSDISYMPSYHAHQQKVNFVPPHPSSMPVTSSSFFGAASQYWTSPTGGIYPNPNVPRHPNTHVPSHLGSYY
An outline of the steps: (§1)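 After expression in yeast as GST fusions, human transcription factors were bound to glutathione beads, DNA-barcoded and mixed with a tag-only sample. The pools were incubated with 200 nmole of a 16-mer random double-stranded DNA library in Tris/NaCl/DTT/glycerol buffer (30 min, room temperature), washed and crosslinked with 0.1% formaldehyde. Proximity ligation with BsaI/T4 ligase ran for 1 h at 37 °C, before PCR amplification and sequencing on an Illumina NextSeq500. Binding signal is a hexamer's read frequency for a factor divided by its frequency for the tag-only sample.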

For the next experiment, the target named is T2, ELK1 (Homo sapiens, UniProt P19419 1-428).
T2 sequence: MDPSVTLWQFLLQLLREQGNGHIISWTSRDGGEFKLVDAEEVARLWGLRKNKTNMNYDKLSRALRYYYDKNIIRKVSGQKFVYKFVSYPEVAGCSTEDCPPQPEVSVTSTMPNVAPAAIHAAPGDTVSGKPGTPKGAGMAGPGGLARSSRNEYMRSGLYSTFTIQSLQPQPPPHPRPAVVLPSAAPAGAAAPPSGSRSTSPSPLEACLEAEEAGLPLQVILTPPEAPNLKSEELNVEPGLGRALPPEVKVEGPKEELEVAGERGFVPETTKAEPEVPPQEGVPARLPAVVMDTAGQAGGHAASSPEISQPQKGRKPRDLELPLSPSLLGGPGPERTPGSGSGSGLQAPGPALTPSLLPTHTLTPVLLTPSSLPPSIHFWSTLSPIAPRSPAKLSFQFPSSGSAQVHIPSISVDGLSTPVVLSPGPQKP
The method, boiled down:
as §1

In another experiment the target is T3, GABPA (Homo sapiens, UniProt Q06546 1-454).
T3 sequence: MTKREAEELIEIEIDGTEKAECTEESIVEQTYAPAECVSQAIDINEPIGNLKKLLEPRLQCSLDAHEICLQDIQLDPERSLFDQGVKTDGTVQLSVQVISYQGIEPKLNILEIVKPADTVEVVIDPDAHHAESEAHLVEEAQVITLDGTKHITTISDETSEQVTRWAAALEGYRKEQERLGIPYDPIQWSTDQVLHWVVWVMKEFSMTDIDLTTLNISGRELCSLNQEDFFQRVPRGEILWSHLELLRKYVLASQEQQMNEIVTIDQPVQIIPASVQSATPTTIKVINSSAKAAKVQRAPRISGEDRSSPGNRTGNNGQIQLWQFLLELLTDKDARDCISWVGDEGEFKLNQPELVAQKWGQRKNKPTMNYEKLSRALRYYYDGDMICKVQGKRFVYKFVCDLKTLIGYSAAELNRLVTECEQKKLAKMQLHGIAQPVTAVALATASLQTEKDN
An outline of the steps:
as §1

In a further experiment the target is T4, ERG (Homo sapiens, UniProt P11308 1-479).
T4 sequence: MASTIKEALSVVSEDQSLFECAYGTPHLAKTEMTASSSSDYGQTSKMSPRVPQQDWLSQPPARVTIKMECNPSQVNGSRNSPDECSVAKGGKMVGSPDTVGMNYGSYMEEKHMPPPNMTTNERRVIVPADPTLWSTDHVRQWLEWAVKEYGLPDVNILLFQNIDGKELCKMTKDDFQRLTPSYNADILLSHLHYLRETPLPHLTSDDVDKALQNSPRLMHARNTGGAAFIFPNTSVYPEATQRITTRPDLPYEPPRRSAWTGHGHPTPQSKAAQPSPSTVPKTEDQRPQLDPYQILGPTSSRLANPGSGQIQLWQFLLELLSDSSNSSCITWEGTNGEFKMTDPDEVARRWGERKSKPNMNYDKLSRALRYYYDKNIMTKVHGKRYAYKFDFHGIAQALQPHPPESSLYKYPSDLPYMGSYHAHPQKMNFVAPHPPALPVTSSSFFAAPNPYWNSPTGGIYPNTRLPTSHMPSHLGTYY
The method, boiled down:
as §1

The next experiment addresses ELF1 (Homo sapiens, UniProt P32519 1-619). An outline of the steps: as §1
In another experiment the target is T5, EHF (Homo sapiens, UniProt Q9NZC4 1-300).
T5 sequence: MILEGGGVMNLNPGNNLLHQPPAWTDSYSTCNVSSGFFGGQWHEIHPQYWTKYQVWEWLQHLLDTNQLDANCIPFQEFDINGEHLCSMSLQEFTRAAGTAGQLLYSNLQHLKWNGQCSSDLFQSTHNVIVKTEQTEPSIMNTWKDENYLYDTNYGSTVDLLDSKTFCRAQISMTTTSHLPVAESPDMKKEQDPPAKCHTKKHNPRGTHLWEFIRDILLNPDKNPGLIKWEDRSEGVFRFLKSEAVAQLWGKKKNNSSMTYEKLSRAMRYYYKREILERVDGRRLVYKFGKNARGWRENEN
An outline of the steps: as §1

Another experiment concerns the target SPI1 (Homo sapiens, UniProt P17947 1-270). An outline of the steps:
as §1

For a further experiment, the target named is SPIB (Homo sapiens, UniProt Q01892 1-262). The method, boiled down:
as §1

The target in another experiment is T6, ELK3 (Homo sapiens, UniProt P41970 1-407).
T6 sequence: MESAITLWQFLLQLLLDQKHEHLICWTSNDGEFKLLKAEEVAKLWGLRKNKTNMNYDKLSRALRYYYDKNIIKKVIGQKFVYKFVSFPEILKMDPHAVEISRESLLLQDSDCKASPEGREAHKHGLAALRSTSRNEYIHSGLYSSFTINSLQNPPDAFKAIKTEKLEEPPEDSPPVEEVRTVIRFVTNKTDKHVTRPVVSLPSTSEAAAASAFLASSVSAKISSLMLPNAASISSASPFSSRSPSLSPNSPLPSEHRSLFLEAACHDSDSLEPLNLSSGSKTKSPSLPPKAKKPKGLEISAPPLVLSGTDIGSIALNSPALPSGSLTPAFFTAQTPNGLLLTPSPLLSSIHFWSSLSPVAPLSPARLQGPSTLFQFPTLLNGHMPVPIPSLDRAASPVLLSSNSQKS
The method, boiled down: as §1

Chain of SPIB (Q01892 whole entry): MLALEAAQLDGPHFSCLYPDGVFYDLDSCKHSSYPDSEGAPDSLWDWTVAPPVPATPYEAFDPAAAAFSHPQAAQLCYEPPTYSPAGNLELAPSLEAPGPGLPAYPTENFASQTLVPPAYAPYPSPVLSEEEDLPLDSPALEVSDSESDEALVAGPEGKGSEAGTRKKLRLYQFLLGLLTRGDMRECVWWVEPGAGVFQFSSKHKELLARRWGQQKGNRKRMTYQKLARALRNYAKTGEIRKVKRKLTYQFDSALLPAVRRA
Chain of ELF1 (P32519 whole entry): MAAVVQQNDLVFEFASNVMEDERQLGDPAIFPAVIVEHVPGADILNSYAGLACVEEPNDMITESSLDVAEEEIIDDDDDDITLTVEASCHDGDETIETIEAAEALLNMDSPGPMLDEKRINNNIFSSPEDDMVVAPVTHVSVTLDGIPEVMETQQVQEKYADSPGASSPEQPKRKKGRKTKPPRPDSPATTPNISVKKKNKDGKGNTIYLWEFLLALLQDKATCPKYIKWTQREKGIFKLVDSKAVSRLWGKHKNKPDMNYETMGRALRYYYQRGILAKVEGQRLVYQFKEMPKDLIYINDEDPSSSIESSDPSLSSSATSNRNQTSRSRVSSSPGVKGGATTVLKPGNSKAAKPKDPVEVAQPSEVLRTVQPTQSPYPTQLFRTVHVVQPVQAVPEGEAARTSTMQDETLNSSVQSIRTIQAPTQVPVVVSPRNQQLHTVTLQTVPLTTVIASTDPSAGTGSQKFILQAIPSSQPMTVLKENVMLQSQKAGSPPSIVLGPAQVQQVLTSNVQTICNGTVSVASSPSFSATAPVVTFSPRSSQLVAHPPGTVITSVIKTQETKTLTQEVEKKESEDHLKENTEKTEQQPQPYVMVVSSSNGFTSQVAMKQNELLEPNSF

For CTCTTA, the binding signal with FLI1 is 1.35 fold enrichment (6-mer frequency, TF over GST control); with ELK1, 1.4 fold enrichment (6-mer frequency, TF over GST control); in the experiment with GABPA it was 1.45 fold enrichment (6-mer frequency, TF over GST control); with ERG it was 1.27 fold enrichment (6-mer frequency, TF over GST control); with ELF1 it was 1.51 fold enrichment (6-mer frequency, TF over GST control); with EHF it was 1.23 fold enrichment (6-mer frequency, TF over GST control). In addition, the binding signal in the experiment with SPI1 was 1.4 fold enrichment (6-mer frequency, TF over GST control); with SPIB, 1.32 fold enrichment (6-mer frequency, TF over GST control); in the experiment with ELK3, 1.36 fold enrichment (6-mer frequency, TF over GST control).
Turning to TTTGAA, the binding signal in the experiment with FLI1 is 1.22 fold enrichment (6-mer frequency, TF over GST control); with ELK1, 1.09 fold enrichment (6-mer frequency, TF over GST control); with GABPA it was 1.2 fold enrichment (6-mer frequency, TF over GST control); with ERG, 1.21 fold enrichment (6-mer frequency, TF over GST control); with ELF1 it was 1.23 fold enrichment (6-mer frequency, TF over GST control); with EHF, 1.24 fold enrichment (6-mer frequency, TF over GST control). Moreover, the binding signal is 1.2 fold enrichment (6-mer frequency, TF over GST control) with SPI1; 1.2 fold enrichment (6-mer frequency, TF over GST control) with SPIB; 1.17 fold enrichment (6-mer frequency, TF over GST control) with ELK3.
Regarding TCATTT, the binding signal is 1.36 fold enrichment (6-mer frequency, TF over GST control) in the experiment with FLI1; 1.33 fold enrichment (6-mer frequency, TF over GST control) in the experiment with ELK1; 1.19 fold enrichment (6-mer frequency, TF over GST control) with GABPA; 1.35 fold enrichment (6-mer frequency, TF over GST control) with ERG; 1.25 fold enrichment (6-mer frequency, TF over GST control) in the experiment with ELF1; 1.36 fold enrichment (6-mer frequency, TF over GST control) with EHF. The binding signal was 1.5 fold enrichment (6-mer frequency, TF over GST control) with SPI1; 1.34 fold enrichment (6-mer frequency, TF over GST control) in the experiment with SPIB; 1.16 fold enrichment (6-mer frequency, TF over GST control) with ELK3.
For the sequence TTACTC, the binding signal was 1.31 fold enrichment (6-mer frequency, TF over GST control) with FLI1; 1.24 fold enrichment (6-mer frequency, TF over GST control) with ELK1; 1.26 fold enrichment (6-mer frequency, TF over GST control) with GABPA; 1.19 fold enrichment (6-mer frequency, TF over GST control) in the experiment with ERG; 1.24 fold enrichment (6-mer frequency, TF over GST control) with ELF1; 1.34 fold enrichment (6-mer frequency, TF over GST control) with EHF. Besides, the binding signal with SPI1 was 1.32 fold enrichment (6-mer frequency, TF over GST control); in the experiment with SPIB it was 1.24 fold enrichment (6-mer frequency, TF over GST control); with ELK3 it was 1.26 fold enrichment (6-mer frequency, TF over GST control).
As for TATGAA, the binding signal in the experiment with FLI1 was 1.18 fold enrichment (6-mer frequency, TF over GST control); with ELK1, 1.17 fold enrichment (6-mer frequency, TF over GST control); in the experiment with GABPA it was 1.21 fold enrichment (6-mer frequency, TF over GST control); with ERG, 1.14 fold enrichment (6-mer frequency, TF over GST control); with ELF1, 1.18 fold enrichment (6-mer frequency, TF over GST control); with EHF it was 1.12 fold enrichment (6-mer frequency, TF over GST control). In addition, the binding signal with SPI1 is 1.19 fold enrichment (6-mer frequency, TF over GST control); with SPIB, 1.17 fold enrichment (6-mer frequency, TF over GST control); in the experiment with ELK3, 1.16 fold enrichment (6-mer frequency, TF over GST control).
Take ATTGTA: the binding signal with FLI1 is 1.22 fold enrichment (6-mer frequency, TF over GST control); in the experiment with ELK1 it was 1.33 fold enrichment (6-mer frequency, TF over GST control); in the experiment with GABPA, 1.17 fold enrichment (6-mer frequency, TF over GST control); in the experiment with ERG, 1.19 fold enrichment (6-mer frequency, TF over GST control); with ELF1, 1.24 fold enrichment (6-mer frequency, TF over GST control); with EHF, 1.22 fold enrichment (6-mer frequency, TF over GST control). Moreover, the binding signal is 1.09 fold enrichment (6-mer frequency, TF over GST control) with SPI1; 1.24 fold enrichment (6-mer frequency, TF over GST control) in the experiment with SPIB; 1.27 fold enrichment (6-mer frequency, TF over GST control) in the experiment with ELK3.
Take TTACCC: the binding signal was 1.3 fold enrichment (6-mer frequency, TF over GST control) with FLI1; 1.44 fold enrichment (6-mer frequency, TF over GST control) with ELK1; 1.3 fold enrichment (6-mer frequency, TF over GST control) in the experiment with GABPA; 1.34 fold enrichment (6-mer frequency, TF over GST control) in the experiment with ERG; 1.38 fold enrichment (6-mer frequency, TF over GST control) in the experiment with ELF1; 1.43 fold enrichment (6-mer frequency, TF over GST control) in the experiment with EHF. For the same sequence, the binding signal in the experiment with SPI1 was 1.35 fold enrichment (6-mer frequency, TF over GST control); in the experiment with SPIB, 1.45 fold enrichment (6-mer frequency, TF over GST control); with ELK3 it was 1.39 fold enrichment (6-mer frequency, TF over GST control).
Turning to ATACGA, the binding signal with FLI1 was 1.09 fold enrichment (6-mer frequency, TF over GST control); in the experiment with ELK1 it was 1.12 fold enrichment (6-mer frequency, TF over GST control); in the experiment with GABPA, 1.1 fold enrichment (6-mer frequency, TF over GST control); with ERG, 1.14 fold enrichment (6-mer frequency, TF over GST control); with ELF1, 1.14 fold enrichment (6-mer frequency, TF over GST control); with EHF, 1.12 fold enrichment (6-mer frequency, TF over GST control). The binding signal is 1.08 fold enrichment (6-mer frequency, TF over GST control) with SPI1; 1.09 fold enrichment (6-mer frequency, TF over GST control) with SPIB; 1.23 fold enrichment (6-mer frequency, TF over GST control) with ELK3.
